Compound activity deposited in PubChem BioAssay by National Center for Advancing Translational Sciences (NCATS).
This is a sample that favours compounds with a hit; in the whole collection about 4.8% have one here.
TGFb SMAD3 inh: qHTS for Inhibitors of TGF-b; 410,000 tested, 1.2% active; AID 588855, 2011; Potency, µM (highest dose often 46.1 µM), without a hit: at the highest dose activity, negative = inhibition, actives largely listed as inhibitors; HepG2 CAGA-GFP TGF-b/SMAD3 reporter, GFP fluorescence, 18 h; TGF-beta stimulated, 500 pg/mL final; note: potency is the fitted concentration of half-maximal effect; % is set by controls: 0 for no effect and ±100 for the full control effect; nearly all actives have a fitted effect of over 65% in size
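TGF-beta reporter screen: HEPG2 CAGA-GFP, 1% FBS, 500 pg/mL TGF-beta final, 18 h; per-cell GFP summed per well; curves fitted and categorized by class.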
DRD3 agonist: qHTS of D3 Dopamine Receptor Agonist: qHTS. D3R DiscoveRx beta-arrestin cells, luminescence, 90 min. max activation, %. 410,000 tested, 0.58% active. AID 652048, 2013; in the data active = max activation above about 30%; note: 0% is about no effect
Target sequence (P35462 whole entry, looked up): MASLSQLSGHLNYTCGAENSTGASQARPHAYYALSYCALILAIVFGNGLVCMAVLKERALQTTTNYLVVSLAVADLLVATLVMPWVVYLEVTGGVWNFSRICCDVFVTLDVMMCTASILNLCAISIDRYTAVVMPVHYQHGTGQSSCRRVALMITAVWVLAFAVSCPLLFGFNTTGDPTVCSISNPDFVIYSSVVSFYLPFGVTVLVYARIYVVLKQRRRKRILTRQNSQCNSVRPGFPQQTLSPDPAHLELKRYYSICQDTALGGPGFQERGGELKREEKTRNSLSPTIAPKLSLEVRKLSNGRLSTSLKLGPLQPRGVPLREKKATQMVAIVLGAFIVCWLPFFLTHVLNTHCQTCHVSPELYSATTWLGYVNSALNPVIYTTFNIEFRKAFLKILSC
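Agonist mode: compounds and dopamine controls were applied to plated cells for 90 min at 37 degrees C after an overnight attachment at 1500 cells/well. Luminescent read-out followed 30 - 60 minutes at room temperature with DiscoveRx detection reagent.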
HepG2 viability: qHTS for Inhibitors of TGF-b: Cytotox Counterscreen; HepG2 CAGA-GFP viability, ATP luminescence, 18 h; Potency, µM (doses to about 46.1 µM), for the others: at the top dose activity change, negative = cytotoxicity, usual class: cytotoxic; 410,000 tested, 0.76% active; AID 588856, 2011; note: potency is the fitted concentration of half-maximal effect
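HepG2 CAGA-GFP cells (1000/well, DMEM with 1% FBS) received compound, then TGF-beta at 500 pg/mL final, and were incubated 18 hours at 37 degrees C. Viability was read by CellTiter-Glo luminescence. Media-only wells were set as complete cell-killing and DMSO as no toxicity.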
ATXN2 expr inh: Primary qHTS for Inhibitors of ATXN expression; Potency, µM (highest dose often 57 µM), for inactives: top-dose activity change, negative = inhibition, usual class: inhibitors; 360,000 tested, 0.72% active; HEK-293 ATXN2-luciferase reporter, luminescence, 24 h; AID 1745845, 2022; note: potency is the fitted concentration of half-maximal effect; % is set by controls: 0 for no effect and ±100 for the full control effect; nearly all actives have a fitted effect of over 55% in size
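qHTS (up to 57 uM final) was run with 24 h compound exposure of reporter cells at 37 °C. Each well was multiplexed: SteadyGlo luminescence measured ATXN2-luciferase expression after a fluorogenic Gly-Phe-AFC viability readout (25 uM final).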
D3 antag: qHTS of D3 Dopamine Receptor Antagonist: qHTS. D3R cells, DiscoveRx beta-arrestin luminescence, antagonist mode; stronger effect = lower value. 360,000 tested, 2.5% active. D(3) dopamine receptor (Homo sapiens), P35462. max response, negative = inhibition, %. AID 652054, 2013; in the data active = max response below about -50%; inconclusive = no clear call, values can overlap the other calls; note: % is set by controls: 0 for no effect and ±100 for the full control effect
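Cells plated overnight at 1500 cells/well, then exposed to library compounds with dopamine controls for 90 minutes at 37 degrees C. DiscoveRx reagent added for 30–60 minutes at room temperature; luminescence read, quantitative HTS format.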
ATXN viability: Viability Counterscreen for Primary qHTS for Inhibitors of ATXN expression; Potency, µM (highest dose often 56.7 µM), most hits filed as cytotoxic; AID 651635, 2014; 400,000 tested, 0.49% active; S2 cells (HEK-293 line with an ATXN2-luciferase reporter) viability, CellTiter-Fluor protease fluorescence, 24 h; note: potency is the fitted concentration of half-maximal effect; nearly all actives have a fitted effect of over 40% in size
The depositor's hits bear a star; i = inactive; ? = inconclusive; . = no result given. Unless noted, calls come from the whole dose curve; as a rule, active = well fitted curve in the direction sought with a large enough effect; inconclusive = small, poorly fitted or top-dose-only effect, or another doubt; inactive = no such curve, though single readings can be large; an effect the other way counts as inactive or inconclusive.

SMILES	TGFb SMAD3 inh	DRD3 agonist	HepG2 viability	ATXN2 expr inh	D3 antag	ATXN viability
NC(=O)c1ncn([C@@H]2O[C@H](CO)[C@@H](O)[C@@H]2O)c1N	.	.	.	-14%	.	.
CCn1c(=O)cc(SCC(=O)NCCCN2CCN(c3ccccc3F)CC2)c2ccccc21	-9%	-33	-41%	19%	-82*	i
O=S(=O)(c1ccc(OCC(O)CNC23CC4CC(CC(C4)C2)C3)c(Cl)c1)N1CCOCC1 (stereo not given)	?	-2	13µM*	?	-13	?
COc1ccccc1CNC(=O)c1cc2ccc3ccc(C)[nH]c3c2n1	?	7	-30%	?	.	i
CCN(C(=O)c1cc(S(=O)(=O)N2CCc3ccccc32)cn1C)c1cccc(C)c1	?	-11	-23%	.	.	.
COc1ccc(OC)c(CNC(=O)C2CCN(S(=O)(=O)c3cn(C)cn3)CC2)c1	14%	-2	-1%	.	.	.
CCC(C)NC(=O)c1ccc(CN2CCc3ccccc3C2)cc1 (stereo not given)	-13%	-18	-3%	-12%	-66*	i
COC(C[C@H]1O[C@@H]1C(=O)COCc1ccccc1)OC	-18%	32*	-28%	3%	-5	i
COc1cccc(/C=N/NC(=O)CNC(=O)C2COc3ccccc3O2)c1O (stereo not given)	-14%	7	-4%	8.9µM*	-13	i
CC(C)c1ccc(NC(=O)NC2CC3CCC(C2)N3Cc2cccs2)cc1 (stereo not given)	6%	-19	-17%	-4%	?	i
COc1ccc(Nc2nc(N)c([N+](=O)[O-])c(NC3CCCCC3)n2)cc1	?	1	22µM*	?	18	.
CC(=O)Nc1nonc1-c1nnc(SCc2ccc(F)cc2)n1C	3%	-6	-6%	10%	.	i
CC1(C)C(N(O)C(=O)Nc2ccc(Cl)cc2)N(c2ccc(Cl)cc2)C(=O)N1CC(=O)NN=CC=Cc1ccc([N+](=O)[O-])o1 (stereo not given)	.	.	.	34µM*	.	.
Cc1[nH]c2ccccc2c1C1(O)C(=O)N(Cc2ccc(Cl)cc2)c2ccccc21 (stereo not given)	.	-2	-101%	.	.	.
COc1ccc2[nH]c3c(Cl)ncnc3c2c1	-1%	-2	-17%	0%	-7	i
O=C(Nc1cccc(Cl)c1)OCCN1CCN(Cc2ccccc2)CCC1=O	-15%	34*	-2%	?	-17	?
COc1cc(/C=C/c2ccc3cccc(O)c3n2)cc(Br)c1OC	-18%	-18	5%	-38%	-55*	?
O=C(c1cccs1)N1CCCc2cc(NS(=O)(=O)c3ccc(F)cc3F)ccc21	?	0	-40%	-17%	.	?
c1ccc(C(c2ccccc2)c2noc(CN3CCN(CC4CC4)CC3)n2)cc1	-3%	-21	-13%	8%	-63*	i
CCCC[n+]1ccn(C2=C([O-])c3ccccc3C(=O)/C2=N\S(=O)(=O)c2ccc(Cl)cc2)c1	10µM*	-1	11µM*	?	-15	?
CC(=O)c1ccc(OC(C)C)c(CSc2nc(O)cc(=O)[nH]2)c1	-3%	-32	-19%	1%	-103*	i
CCC(=O)N1N=C(c2ccc(C)o2)CC1c1ccc(N(C)C)cc1 (stereo not given)	-2%	3	7.1µM*	-2%	-6	i
C[C@@H](NC(=O)c1coc(=O)c(Br)c1)c1ccccc1	?	-8	13µM*	?	-16	?
O[C@@H]1CN(CC2CCCCC2)[C@@H](c2ccc(Cl)cc2)C[C@H]1n1cc(C2CC2)nn1	3%	2	-28%	?	15	20µM*
COc1ccc(C2c3c(ncn(CCN4CCOCC4)c3=N)Oc3ccc4ccccc4c32)cc1OC (stereo not given)	?	-41	14µM*	?	-2	.
SMILES	TGFb SMAD3 inh	DRD3 agonist	HepG2 viability	ATXN2 expr inh	D3 antag	ATXN viability
Cc1ccc(C(=O)c2oc3ccccc3c2NC(=O)c2nc(S(C)(=O)=O)ncc2Cl)cc1F	-6%	1	-8%	1%	.	i
O=C1NC[C@H](Cc2ccccc2)N(C[C@H]2CCCN2C[C@H](Cc2ccccc2)N2C[C@H](Cc3ccccc3)N(CC3CCCCCC3)C(=O)C2=O)C1=O	?	-33	-70%	?	-23	18µM*
Cc1cc(OCC(=O)NCCc2nc3ccccc3[nH]2)cc(C)c1Cl	20µM*	-3	-45%	.	.	.
COc1cc(/C=C/c2nc(C#N)c(N3CCCCCC3)o2)cc(OC)c1OC	-11%	0	-22%	.	.	.
CN(C)c1ccc(/C=C2\NC(=O)NC2=O)cc1	-1%	.	-2%	.	.	.
CCCCCN(C(=O)CCC(=O)OCC(=O)N(C)Cc1ccccc1C)c1c(N)n(CCCC)c(=O)[nH]c1=O	-3%	-1	7%	1%	8	i
COc1ccc(C2=Nn3c(nnc3-c3ccccc3OC)SC2)cc1OC1CCOC1 (stereo not given)	2.8µM*	.	-18%	-14%	.	?
COc1ccc(OC)c(NC(=O)CSc2nnnn2-c2ccc3c(c2)OCO3)c1	-1%	-3	-55%	8.9µM*	13	i
CCc1ccc(N=C2NC(=O)CC(C(=O)Nc3ccc(OC)cc3)S2)cc1 (stereo not given)	-28%	-17	-12%	-24%	.	i
CCOc1ccc(NC(=O)CSc2nnc3scc(-c4ccccc4)n23)cc1	14%	1	-4%	-12%	.	i
Cc1ccccc1OCCn1cc(C=O)c2ccccc21	?	-1	-34%	-6%	0	i
CCCNC1=C(N(C(C)=O)c2cccc(F)c2)C(=O)c2ccccc2C1=O	?	0	7.9µM*	28µM*	2	.
CC(=O)Nc1nnc(S(N)(=O)=O)s1	9%	21	2%	1%	1	i
CCCCCCCCCCCCN1[C@@H](CC(=O)O)c2cc(C(F)(F)F)ccc2S1(=O)=O	?	37*	-70%	-22%	2	?
O=C(OCCN1CCOCC1)c1ccc2c(c1)OCCO2	4%	-1	-30%	10%	-3	i
CC1(C)CC(=O)c2cc(OCC(=O)NCCCN3CCN(c4ccccc4F)CC3)ccc2O1	-14%	-2	-35%	-7%	-55*	i
CO[C@H]1/C=C\O[C@@]2(C)Oc3c(C)c(O)c4c(O)c(c(C=NN5CCN(C6CCCC6)CC5)c(O)c4c3C2=O)NC(=O)C(C)=CC=C[C@H](C)[C@H](O)[C@@H](C)[C@@H](O)[C@@H](C)[C@H](OC(C)=O)[C@H]1C	11µM*	.	-41%	5.4µM*	.	.
CC(C)CCn1nnnc1C(c1ccc(F)cc1)N1CCN(C(=O)c2ccco2)CC1 (stereo not given)	-10%	0	-6%	3%	-76*	?
Nc1ccc2cccnc2c1	-2%	.	-16%	.	.	.
O=C(CSc1nc2ccccc2c(=O)[nH]1)c1ccccc1	-33%	-3	-16%	28%	-12	i
CN(C)c1ccc(N=Nc2ccc(/C=C/c3ccnc4ccccc34)cc2)cc1	260%	.	-38%	.	.	.
